From PubChem BioAssay AID624138 (Broad Institute, 2012)
Screen size: about 17,000 compounds; about 35 (0.2%) were called active.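 How the source made its calls: active means compounds whose four printed spots each show fluorescence over background unusually high for their array block, chance value under 7%; inactive means the rest.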 This excerpt belongs to a sample that is enriched for actives.

These compounds were tested against Signal transducer and activator of transcription 3 (Homo sapiens) (UniProt P40763) (assay: STAT3 binders, primary screen, biochemical, small molecule microarray, single point, set 2 (AID 624138)). Settings: His-STAT3 binding, anti-His fluorescence.
Chain of Signal transducer and activator of transcription 3 (Homo sapiens) (P40763 whole entry, looked up): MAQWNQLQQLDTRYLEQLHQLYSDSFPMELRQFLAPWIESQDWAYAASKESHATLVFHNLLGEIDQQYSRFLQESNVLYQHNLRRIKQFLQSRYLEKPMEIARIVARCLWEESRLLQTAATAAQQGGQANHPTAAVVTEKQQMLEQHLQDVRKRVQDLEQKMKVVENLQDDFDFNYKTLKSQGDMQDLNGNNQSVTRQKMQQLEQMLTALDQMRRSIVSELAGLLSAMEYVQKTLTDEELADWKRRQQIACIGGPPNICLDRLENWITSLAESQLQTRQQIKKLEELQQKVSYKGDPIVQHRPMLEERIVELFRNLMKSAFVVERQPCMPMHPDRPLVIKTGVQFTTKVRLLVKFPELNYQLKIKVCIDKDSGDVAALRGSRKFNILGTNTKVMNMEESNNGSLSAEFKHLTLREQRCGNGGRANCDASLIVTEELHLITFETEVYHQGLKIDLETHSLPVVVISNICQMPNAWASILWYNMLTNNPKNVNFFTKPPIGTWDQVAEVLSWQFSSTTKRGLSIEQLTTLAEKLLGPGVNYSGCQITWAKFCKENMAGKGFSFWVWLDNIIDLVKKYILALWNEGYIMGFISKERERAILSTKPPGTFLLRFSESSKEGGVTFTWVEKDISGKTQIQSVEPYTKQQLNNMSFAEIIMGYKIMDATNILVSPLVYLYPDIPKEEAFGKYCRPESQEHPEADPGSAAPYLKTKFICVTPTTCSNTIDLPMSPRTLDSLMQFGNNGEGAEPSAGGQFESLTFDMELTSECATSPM

Row | SMILES | outcome
1 | CCOC(=O)c1ccc(COC(=O)c2cc(=O)[nH]c3ccccc23)o1 | inactive
2 | COc1ccc(C#Cc2ccc3c(c2)[C@]2(C(=O)N3)[C@H](c3ccccc3OCCO)N3[C@H](c4ccccc4)[C@H](c4ccccc4)OC(=O)[C@H]3[C@@H]2C(=O)N2CCCCCCC2)cc1 | inactive
3 | COC(=O)CCCCCCC(=O)Nc1ccc(C2OC(CSc3nc(-c4ccccc4)c(-c4ccccc4)o3)CC(c3ccc([N+](=O)[O-])cc3)O2)cc1 (stereo unspecified) | inactive
4 | CCCN(C)C[C@@H]1Oc2ncc(C#Cc3ccccc3)cc2C(=O)N([C@H](C)CO)C[C@@H]1C | inactive
5 | C[C@H](CO)N1C[C@H](C)[C@H](CN(C)Cc2ccc(C(=O)O)cc2)Oc2c(NC(=O)C3CCOCC3)cccc2C1=O | inactive
6 | COCCCNC(=O)[C@@]1(Cc2ccccc2)COC(c2ccc(OCCCO)cc2)=N1 | inactive
7 | CC(C)NC(=O)N(C)C[C@H]1OCCCC[C@@H](C)Oc2ccc(NC(=O)Nc3cccc4ccccc34)cc2C(=O)N([C@H](C)CO)C[C@@H]1C | inactive
8 | O=C1C[C@@](C(=O)NCC(F)(F)F)(c2ccc([N+](=O)[O-])cc2)[C@@H](c2ccc(CO)cc2I)N1C1CCCCC1 | inactive
9 | C[C@H](CO)N1C[C@H](C)[C@@H](CN(C)S(=O)(=O)c2cccs2)Oc2ccc(NC(=O)Nc3cccc4ccccc34)cc2CC1=O | inactive
10 | NC(=O)CSc1nnc(-c2ccccc2F)n1-c1ccccc1 | inactive
11 | COC(=O)c1c(NC(=O)c2cc(-c3ccccn3)nc3ccc(Br)cc23)sc(C(=O)N(C)C)c1C | inactive
12 | Cc1cccc(-n2c(SCC(N)=O)nnc2-c2ccncc2)c1C | inactive
13 | COC(=O)C(C)N(C(=O)c1ccccc1[N+](=O)[O-])c1c(C)cccc1C (stereo unspecified) | inactive
14 | C[C@@H]1CCCCO[C@H](CN(C)C(=O)CCC(F)(F)F)[C@H](C)CN([C@H](C)CO)C(=O)c2cc(NS(C)(=O)=O)ccc2O1 | inactive
15 | C[C@H](CO)N1C[C@H](C)[C@H](CN(C)C(=O)NC2CCCCC2)Oc2c(NC(=O)c3nc4ccccc4s3)cccc2C1=O | inactive
16 | O=C(Nc1cccc(OCC(=O)N2CCOCC2)c1)C1CCCCC1 | inactive
17 | C[C@@H]1CN([C@@H](C)CO)C(=O)c2cc(NS(C)(=O)=O)ccc2O[C@@H]1CN(C)C | inactive
18 | COc1ccc(CCNc2nc(C)cc(C)n2)cc1OC | inactive
19 | C[C@H](CO)N1C[C@H](C)[C@@H](CN(C)S(=O)(=O)c2ccc(Cl)cc2)Oc2ccc(NS(=O)(=O)c3cccs3)cc2CC1=O | inactive
20 | CC[C@@H]1Cc2cc(O)ccc2C2=C1c1ccc(O)cc1C[C@H]2CC | inactive
21 | C[C@H]1CN([C@@H](C)CO)C(=O)Cc2cc(NC(=O)C3CC3)ccc2O[C@@H]1CN(C)S(=O)(=O)c1cccs1 | inactive
22 | C=CCNC(=O)[C@H]1[C@@H]2C(=O)O[C@@H](c3ccccc3)[C@@H](c3ccccc3)N2[C@@H](c2ccccc2OCCO)[C@]12C(=O)N(C(=O)OCCOC)c1ccc(C#Cc3ccc(OC)cc3)cc12 | inactive
23 | Cc1ccc(C(=O)C2C(=O)C(=O)N(Cc3cccnc3)C2c2ccc(Cl)c(Cl)c2)o1 (stereo unspecified) | inactive

Row | SMILES | outcome
24 | C[C@@H]1CN([C@H](C)CO)C(=O)Cc2cc(NC(=O)NC3CCCCC3)ccc2O[C@H]1CN(C)S(=O)(=O)c1ccc(Cl)cc1 | inactive
25 | OC[C@H]1O[C@@H](OCc2ccccc2)[C@H](O[C@@H]2OC[C@](O)(CO)[C@H]2O)[C@@H](O)[C@@H]1O | inactive
26 | Cc1sc2nc(SCC(=O)Nc3ccccc3C(F)(F)F)nc(N)c2c1C | inactive
27 | C[C@@H]1CN([C@H](C)CO)C(=O)c2cc(NC(=O)Nc3ccccc3)ccc2O[C@@H]1CN(C)Cc1ccc(Cl)c(Cl)c1 | inactive
28 | CCO[C@@H]1OC(C(=O)N2CCOCC2)=C[C@H](C)[C@H]1CCCO | inactive
29 | COC(=O)c1c(NC(=O)c2cc(-c3ccccn3)nc3c(C)cc(C)cc23)sc(C)c1C | inactive
30 | C[C@@H]1CN([C@H](C)CO)C(=O)c2cccc(NC(=O)c3ccncc3)c2O[C@@H]1CN(C)S(=O)(=O)c1cn(C)cn1 | inactive
31 | O=C(NCc1ccccc1)C1=C[C@H](C2CC2)C[C@H](OCc2ccc(CO)cc2)O1 | inactive
32 | C[C@H](CO)N1C[C@H](C)[C@@H](CN(C)S(=O)(=O)c2cn(C)cn2)Oc2ccc(NS(=O)(=O)c3cn(C)cn3)cc2C1=O | inactive
33 | COc1ccc(S(=O)(=O)N(C)C[C@@H]2Oc3c(NS(=O)(=O)c4ccccc4)cccc3C(=O)N([C@@H](C)CO)C[C@@H]2C)cc1 | inactive
34 | CC(Oc1ccccc1)C(=O)N[C@@H]1C(=O)N2[C@@H]1SC(C)(C)[C@@H]2C(=O)O (stereo partly specified) | inactive
35 | CCc1cc2c(=O)n(-c3ccccc3)c(SCC(=O)O)nc2s1 | inactive
36 | C[C@@H]1CCCCO[C@@H](CN(C)Cc2ccncc2)[C@@H](C)CN([C@@H](C)CO)C(=O)c2cc(NC(=O)Nc3ccc(F)cc3)ccc2O1 | inactive
37 | COc1ccc(S(=O)(=O)Nc2ccc3c(c2)C(=O)N([C@H](C)CO)C[C@@H](C)[C@@H](CN(C)Cc2ccccc2)O3)cc1 | inactive
38 | COc1ccc(S(=O)(=O)Nc2ccc3c(c2)C(=O)N([C@H](C)CO)C[C@H](C)[C@@H](CN(C)S(C)(=O)=O)OCCCC[C@@H](C)O3)cc1 | inactive
39 | C[C@@H]1CN([C@@H](C)CO)C(=O)c2cc(N(C)C)ccc2O[C@@H](C)CCCCO[C@H]1CN(C)C(=O)CCCN(C)C | inactive
40 | Cc1noc(C)c1NC(=O)Nc1ccc2c(c1)CC(=O)N([C@H](C)CO)C[C@H](C)[C@H](CN(C)C(=O)NC(C)C)O2 | inactive
41 | O=C(NCc1ccccc1)C1=C[C@@H](C2CCCCC2)C[C@@H](OCc2ccc(CO)cc2)O1 | active
42 | Cc1noc(C)c1NC(=O)Nc1ccc2c(c1)C(=O)N([C@@H](C)CO)C[C@@H](C)[C@H](CN(C)C)O2 | inactive
43 | CC(C)NC(=O)Nc1ccc2c(c1)CC(=O)N([C@@H](C)CO)C[C@@H](C)[C@H](CN(C)Cc1ccc(C(F)(F)F)cc1)O2 | inactive
44 | C[C@H]1CCCCO[C@@H](CN(C)C(=O)c2ccccc2)[C@@H](C)CN([C@@H](C)CO)C(=O)c2cc(NS(=O)(=O)c3cccs3)ccc2O1 | inactive
45 | C[C@@H]1CN([C@@H](C)CO)C(=O)c2cc(NS(C)(=O)=O)ccc2O[C@@H]1CN(C)C(=O)Nc1ccc(F)cc1 | inactive
46 | Cc1ccc(-n2c(SCC(=O)Nc3ccc(F)c(F)c3)nnc2-c2ccccn2)cc1 | inactive
